Assay outcomes deposited in PubChem BioAssay by National Center for Advancing Translational Sciences (NCATS).
Sfp inh: qHTS Assay for Inhibitors of Bacillus subtilis Sfp phosphopantetheinyl transferase (PPTase); 4'-phosphopantetheinyl transferase ffp (Bacillus subtilis), Q9F4F7; Biochemical Sfp PPTase activity, qHTS; Potency, µM, without a hit: largest response in the series, negative = inhibition, most hits filed as inhibitors; actives 3.5% (n = 310,000);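 also: the enzyme is Sfp with the accession as filed and its product quenches rhodamine fluorescence; 0% = enzyme reaction without inhibitor and -100% = no enzyme wells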
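Compounds were incubated with enzyme (final 15 nM) for 15 min at room temperature before substrate addition started the reaction. Fluorescence at 525 nm excitation, 598 nm emission was recorded immediately and after 30 minutes.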
G9a block: qHTS Assay for Inhibitors of Histone Lysine Methyltransferase G9a | Histone-lysine N-methyltransferase EHMT2 (Homo sapiens), Q96KQ7 | G9a H3K9 monomethylation, AlphaScreen, 2 h | Potency, µM (series often up to 102 µM), for inactives: at the highest dose activity, negative = inhibition, actives largely listed as inhibitors | actives 8.8% (n = 350,000) | AID 504332, 2011; also: % is scaled to controls: 0 for no effect and ±100 for the full control effect; nearly all actives have a fitted effect of over 75% in size
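Signal arises when biotinylated H3K9 peptide, once monomethylated, bridges streptavidin donor and antibody-captured acceptor beads. Enzyme at 20 nM was preincubated 15 min with test compounds; peptide 500 nM and SAM 20 uM then reacted for 2 h.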
BAZ2B inh: qHTS Assay for Inhibitors of BAZ2B; Bromodomain adjacent to zinc finger domain protein 2B (Homo sapiens), Q9UIF8; AlphaScreen BAZ2B-H3K14Ac peptide displacement; Potency, µM (titrated, usually from 114 µM), inactives show at the top dose activity change, negative = inhibition, most hits filed as inhibitors; actives 4.4% (n = 360,000); AID 504333, 2011; also: % is scaled to controls: 0 for no effect and ±100 for the full control effect; nearly all actives have a fitted effect of over 60% in size
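AlphaScreen luminescence quantifies BAZ2B engagement of H3K14Ac peptide; the protein and biotinylated peptide are both at 50 nM final, buffer PBS pH 7.4 with 0.01% Tween-20, all steps at room temperature.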
JMJD2A Tudor inh: qHTS Assay for Inhibitors of JMJD2A-Tudor Domain. Lysine-specific demethylase 4A (Homo sapiens), O75164. AlphaScreen JMJD2A-Tudor / H3K4me3 peptide binding. Potency, µM (highest dose often 114 µM), for inactives: at the highest dose activity change, negative = inhibition, actives largely listed as inhibitors. actives 4.4% (n = 390,000); also: % is scaled to controls: 0 for no effect and ±100 for the full control effect; nearly all actives have a fitted effect of over 50% in size
HP1b chromo inh: HTS for Inhibitors of HP1-beta Chromodomain Interactions with Methylated Histone Tails; Potency, µM (titrated, usually from 114 µM), inactives show at the highest dose activity change, negative = inhibition, usual class: inhibitors; Chromobox protein homolog 1 (Homo sapiens), P83916; AlphaScreen HP1-beta / biotin-H3K9me3 peptide binding; actives 0.56% (n = 390,000); AID 540317, 2011; also: nearly all actives have a fitted effect of over 70% in size
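Compound inhibition of the preformed complex between 50 nM HP1-beta and 50 nM biotinylated H3K9me3 peptide was read by AlphaScreen. Buffer was PBS pH 7.4 with 0.01% Tween-20. Incubations ran 30 min at room temperature, with 10 ug/mL donor/acceptor beads.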
L3MBTL1 inh: qHTS Assay for the Inhibitors of L3MBTL1; Lethal(3)malignant brain tumor-like protein 1 (Homo sapiens), Q9Y468; AlphaScreen L3MBTL1–H3K9me1 peptide binding; Potency, µM (titrated, usually from 57.1 µM), for the others: top-dose activity, negative = inhibition, actives largely listed as inhibitors; actives 0.66% (n = 230,000); also: % is scaled to controls: 0 for no effect and ±100 for the full control effect; nearly all actives have a fitted effect of over 60% in size
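Displacement of a biotinylated histone H3(1-15) peptide monomethylated at Lys9 (75 nM) from L3MBTL1 (50 nM) was measured by AlphaScreen after a 30 min room-temperature compound incubation; cefsulodin titration served as intraplate control.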
Active calls of the source: *; u = inconclusive; x = no result given; ! = not active in a repeat; [ ] = remark or other dose. In the library only some 12% were active in any assay of this set; here they are far more common. Calls follow the shape of the dose curve; as a rule, active = well fitted curve in the direction sought with a large enough effect; inconclusive = small, poorly fitted or top-dose-only effect, or another doubt; inactive = no such curve, though single readings can be large; an effect the other way counts as inactive or inconclusive. Potency is read from the fitted curve at half-maximal effect.

SMILES	Sfp inh	G9a block	BAZ2B inh	JMJD2A Tudor inh	HP1b chromo inh	L3MBTL1 inh
Cc1ccc(NC(=O)C2CCCN2S(=O)(=O)c2cccc3nsnc23)cc1Cl (stereo not given)	x	u	u	-35%	10%	x
COc1cccc(-c2nc3c(c(SCC(=O)N4CCOCC4)n2)Cc2c(CO)cnc(C)c2O3)c1	16%	14µM*	u	u	19%	x
Fc1ccc(CSc2ccc(-c3ccco3)nn2)cc1	50µM*	1%[59 µM]	-9%	-11%	20%	9%
Cc1cc(C)c2nc(N3CCCN(C(=O)c4ccco4)CC3)c(C#N)cc2c1	45µM*	u	u	0%	62%	-22%
Cc1cccc(NC(=O)CN2C(=O)N/C(=C/c3ccc(-c4cccc(C(=O)O)c4C)o3)C2=O)c1	32µM*	u	u	-1%	34%	u
CCc1n[nH]c(=S)n1/N=C/c1cc(OC)cc([N+](=O)[O-])c1O	22µM*	7.9µM*	14%	5µM*	u	u
Fc1cccc(CN2CCC(Cc3ccccc3)CC2)c1	8%	28µM*	79µM*	56µM*	u	-1%
COc1ccc2c(c1)CC/C(=C\c1ccc(OC)c(Cn3nc(C)cc3C)c1)C2=O	35µM*	u	u	89µM*	1%	x
CC(=NNc1nc2ccccc2o1)c1cc2ccccc2cn1	x	x	x	10µM*	-17%	x
O=C(CSc1nc2ccccc2s1)N1N=C(c2cccs2)CC1c1ccc(F)cc1 (stereo not given)	4%	13%[59 µM]	-10%	-10%	28%	-4%
O=C(/N=C1\NC(=O)C(F)(C(F)(F)F)S1)NC1CCCCC1 (stereo not given)	13µM*	3.2µM*	-28%	50µM*	u	7%
CC(C)(C)c1ccc(OCCn2c(CCNC(=O)C3CCCCC3)nc3ccccc32)cc1	x	x	x	-17%[57.1 µM]	-3%[57 µM]	x
CCC[n+]1c(C)sc2c3c(ccc21)CCCC3	-4%	50µM*	-23%	45µM*	40µM*	-5%
COCCn1nnnc1C(c1ccc2ncccc2c1)N1CCN(c2ccccc2F)CC1 (stereo not given)	-1%	8.9µM*	50µM*	-25%	31%	14%
COc1cc(-c2nnc(SCCOc3ccc(Cl)cc3)o2)cc(OC)c1OC	x	-34%[59 µM]	-24%	-11%	47%	x
COC(=O)C(CC(C)C)NC(=O)C(N)Cc1ccccc1 (stereo not given)	10%	45µM*	4%	u	12%	6%
COc1ccc(C)cc1NC(=O)CN1CCN(S(=O)(=O)c2ccc(C(C)C)cc2)CC1	3%	-4%[12.7 µM]	12%	-9%	20%	-4%
COc1ccc(C(=O)N/C(=C/c2ccco2)C(=O)N2CCCCCC2)cc1	89µM*	35µM*	u	-23%	21%	x
Cc1ccccc1-c1n[nH]c(=S)n1Cc1ccccc1	-2%	x	-16%	u	17%	-1%
COc1ccc(C(=O)[C@H]2[C@H]3C(=O)N(c4ccc(OC(C)=O)cc4)C(=O)[C@H]3C3C=CC=NN32)cc1 (stereo not given in full)	2%	x	-20%	-23%	6%	x
